Source: PubChem BioAssay
For some of these results: Results with a measured potency or affinity are listed apart. Activity calls are given as the source filed them.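 How the source made its calls, unless noted: active means signal rise over 3 SD above mean of control wells given weak agonist, in both repeats and first screen; inactive means the rest.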

What was measured:
[1] = tested on: TRPC4 beta (transient receptor potential cation channel C4), mouse; test: activators of mouse TRPC4 channel, confirmation, cell-based, Fluo4 calcium, HEK293 TRPC4beta/mu-opioid, duplicates, 10 µM (AID 2426;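 active means fluorescence ratio normalized to control raised more than 50% in primary screen plus both repeat runs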); settings: Fluo4 calcium fluorescence, at 10 µM; active compounds read high
[2] = tested on: transient receptor potential cation channel C4 beta (TRPC4), mouse; test: activators of mouse TRPC4 channel, confirmation, cell-based, second round, Fluo4, HEK293 TRPC4beta/mu-opioid, 1 µM (AID 2461;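 active means primary screen active and over 50% activation in each of two duplicate runs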); settings: Fluo4 calcium fluorescence, at 1 µM; active compounds read high
[3] = tested on: TRPC4 (transient receptor potential cation channel C4 beta), mouse; test: positive allosteric modulators of mouse TRPC4, confirmation, cell-based, second round, Fluo-4, HEK293 TRPC4beta/mu-opioid, 1 µM (AID 2554;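 active means primary screen hit whose fluorescence ratio, in both repeats, exceeds the weak agonist control mean by 3 SD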); settings: DAMGO EC20, Fluo-4 calcium flux, at 1 µM; active compounds read high
[4] = tested on: TRPC4 beta (transient receptor potential cation channel C4), mouse; test: positive allosteric modulators of mouse TRPC4, confirmation, cell-based, Fluo-4, HEK293 TRPC4beta/mu-opioid (AID 2555;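 active means primary screen hit whose calcium fluorescence ratio, in both repeats, exceeds the weak agonist control mean by 3 SD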); settings: DAMGO EC20, Fluo-4 calcium flux, at 10 µM; active compounds read high
[5] = target: Short transient receptor potential channel 4 (Mus musculus) (UniProt Q9QUQ5); test: inhibitors of mouse TRPC4 channel, confirmation, cell-based, Fluo4, HEK293 TRPC4beta/mu-opioid (AID 2636;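 active means calcium signal cut by more than 3 SD below the full-agonist control yet still positive, in both repeats and the earlier primary screen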); settings: DAMGO, Fluo4 calcium flux, at 10 µM; active compounds read high
[6] = target: Short transient receptor potential channel 4 (Mus musculus) (UniProt Q9QUQ5); test: inhibitors of mouse TRPC4 channel, confirmation, cell-based, second round, Fluo4, HEK293 TRPC4beta/mu-opioid, 1 µM (AID 2637;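 active means calcium signal ratio cut to more than 3 SD under the fully stimulated control mean yet still positive, in both repeats and the primary screen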); settings: Fluo4 calcium flux, DAMGO, at 1 µM; active compounds read high
[7] = target: Short transient receptor potential channel 4 (Mus musculus) (UniProt Q9QUQ5); test: mouse TRPC4 channel activators, dose response, cell-based, HEK293 TRPC4/mu-opioid, Fluo-4 calcium (AID 434937;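 active means primary screen activator hit with a dose response curve and TRPC4 channel activation at any tested dose; inactive means no activation, no dose response, or not a primary hit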)
[8] = target: Short transient receptor potential channel 4 (Mus musculus) (UniProt Q9QUQ5); test: TRPC4 positive allosteric modulators, dose response, cell-based, HEK293 TRPC4/mu-opioid, Fluo-4 calcium, EC20 DAMGO (AID 434941;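 active means earlier screen potentiator hit that boosts the TRPC4 ion channel at some dose, with a dose response; inactive means no potentiation, no dose response, or not a prior hit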;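 further: calcium entry triggered by an EC20 dose of DAMGO at the co-expressed mu-opioid receptor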)
[9] = target: Short transient receptor potential channel 4 (Mus musculus) (UniProt Q9QUQ5); test: mouse TRPC4 channel inhibitors, dose response, cell-based, HEK293 TRPC4/mu-opioid, Fluo-4 calcium (AID 434942;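 active means primary screen inhibitor hit that blocks the TRPC4 channel at some tested dose, yielding a dose curve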)
[10] = target: Short transient receptor potential channel 6 (Mus musculus) (UniProt Q61143); test: inhibition of mouse TRPC6 channel, confirmation, selectivity assay for TRPC4 inhibitor project, cell-based, HEK293, membrane potential dye, duplicate (AID 434948;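 active means active in primary screen and both duplicates, each dropping signal beyond three positive-control SD with fluorescence still positive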); settings: HEK293 TRPC6, membrane potential dye fluorescence, at 10 µM, stimulated with maximal-effect acetylcholine; active compounds read high
[11] = target: Short transient receptor potential channel 6 (Mus musculus) (UniProt Q61143); test: activation of mouse TRPC6 channel, confirmation, selectivity assay for TRPC4 activator project, cell-based, HEK293, membrane potential dye, duplicate (AID 434950;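 active means membrane potential signal rise above negative control mean plus 3 SD in both duplicates, also active in the earlier TRPC4 screen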); settings: HEK293 TRPC6, membrane potential fluorescence, at 10 µM; active compounds read high
[12] = target: Short transient receptor potential channel 6 (Mus musculus) (UniProt Q61143); test: TRPC6 potentiation by TRPC4 potentiator hits, confirmation, selectivity assay for TRPC4 potentiator project, HEK293 cells, membrane potential dye, duplicate (AID 434952;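 active means compound raising the membrane signal above positive-control mean plus 3 SD in both repeats, and a primary screen hit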); settings: HEK293 TRPC6, membrane potential dye fluorescence, at 10 µM, maximal acetylcholine added after compound; active compounds read high
[13] = target: Short transient receptor potential channel 4 (Mus musculus) (UniProt Q9QUQ5); test: calcium flux activators in TRPC4/5HT1a cells, counter-screen for TRPC4 activator project, cell-based, second counter screen, HEK293 TRPC4/5HT1a, Fluo-4 (AID 434977;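 active means calcium signal rise above buffer-control mean plus 5 SD in both duplicates, and also a hit in the primary screen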); settings: Fluo-4 calcium flux, at 10 µM; active compounds read high
[14] = calcium flux inhibitors in TRPC4/5HT1a cells, confirmation, counter-screen for TRPC4 inhibitor project, cell-based, second counter screen, HEK293 TRPC4/5HT1a, Fluo-4 (AID 434978;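 active means primary screen active whose calcium signal fell more than 3 SD beyond the full-serotonin control mean in both duplicate plates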;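 further: serotonin given first at submaximal then at maximal dose after compound preincubation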); settings: Fluo-4 calcium flux, at 10 µM, serotonin added to trigger calcium flux; active compounds read high
[15] = tested on: TRPC4 (mouse), co-expressed with 5HT1a in HEK293; test: calcium flux potentiators in TRPC4/5HT1a cells, confirmation, counter-screen for TRPC4 potentiator project, cell-based, second counter screen, HEK293 TRPC4/5HT1a, Fluo-4 (AID 434979); settings: Fluo-4 calcium flux, at 10 µM, serotonin added at its EC20 dose; active compounds read high
[16] = calcium flux activation in mu-opioid HEK293 cells, confirmation, counter-screen for TRPC4 activator project, cell-based, HEK293 mu-opioid receptor line (AID 449723;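 active means hit in primary screen, with calcium signal over 5 SD above buffer well mean in both duplicates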;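 further: counter screen cells carry the mu-opioid receptor alone and lack TRPC4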); settings: Fluo-4 calcium fluorescence, at 10 µM; active compounds read high
[17] = calcium flux enhancement in mu-opioid HEK293 cells, confirmation, counter-screen for TRPC4 allosteric potentiator project, cell-based, HEK293 mu-opioid receptor line (AID 449724;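 active means calcium signal rise more than 3 SD above the low-dose agonist control mean, in both duplicate plates and the primary screen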); settings: Fluo-4 calcium flux, at 10 µM, compound added before EC20 DAMGO stimulus; active compounds read high

Measured: potentiation

Chain of Short transient receptor potential channel 6 (Mus musculus) (Q61143 whole entry, looked up): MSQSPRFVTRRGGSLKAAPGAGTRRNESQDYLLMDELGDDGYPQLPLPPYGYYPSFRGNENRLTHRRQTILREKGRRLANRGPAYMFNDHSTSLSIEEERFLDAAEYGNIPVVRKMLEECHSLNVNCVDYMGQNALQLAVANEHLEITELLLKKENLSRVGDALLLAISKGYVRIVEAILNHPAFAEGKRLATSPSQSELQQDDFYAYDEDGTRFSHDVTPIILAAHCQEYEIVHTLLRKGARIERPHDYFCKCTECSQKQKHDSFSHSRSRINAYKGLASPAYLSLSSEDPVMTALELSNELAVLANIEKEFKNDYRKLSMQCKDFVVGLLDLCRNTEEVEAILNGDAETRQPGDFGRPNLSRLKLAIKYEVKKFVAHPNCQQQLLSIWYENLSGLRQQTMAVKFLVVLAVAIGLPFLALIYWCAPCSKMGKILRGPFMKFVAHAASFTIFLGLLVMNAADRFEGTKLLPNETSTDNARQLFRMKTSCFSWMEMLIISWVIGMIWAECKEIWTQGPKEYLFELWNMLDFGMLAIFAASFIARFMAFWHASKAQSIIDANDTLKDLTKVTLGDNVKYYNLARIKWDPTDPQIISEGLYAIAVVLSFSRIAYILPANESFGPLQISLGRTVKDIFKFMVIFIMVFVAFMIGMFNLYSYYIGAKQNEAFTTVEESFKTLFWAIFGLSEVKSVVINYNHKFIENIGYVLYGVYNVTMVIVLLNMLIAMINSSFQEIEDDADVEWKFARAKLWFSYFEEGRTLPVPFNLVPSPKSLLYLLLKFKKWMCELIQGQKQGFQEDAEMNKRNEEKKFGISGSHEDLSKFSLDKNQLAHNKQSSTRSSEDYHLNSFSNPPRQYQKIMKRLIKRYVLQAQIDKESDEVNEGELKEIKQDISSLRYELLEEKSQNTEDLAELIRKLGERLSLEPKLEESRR
Chain of Short transient receptor potential channel 4 (Mus musculus) (Q9QUQ5 whole entry, looked up): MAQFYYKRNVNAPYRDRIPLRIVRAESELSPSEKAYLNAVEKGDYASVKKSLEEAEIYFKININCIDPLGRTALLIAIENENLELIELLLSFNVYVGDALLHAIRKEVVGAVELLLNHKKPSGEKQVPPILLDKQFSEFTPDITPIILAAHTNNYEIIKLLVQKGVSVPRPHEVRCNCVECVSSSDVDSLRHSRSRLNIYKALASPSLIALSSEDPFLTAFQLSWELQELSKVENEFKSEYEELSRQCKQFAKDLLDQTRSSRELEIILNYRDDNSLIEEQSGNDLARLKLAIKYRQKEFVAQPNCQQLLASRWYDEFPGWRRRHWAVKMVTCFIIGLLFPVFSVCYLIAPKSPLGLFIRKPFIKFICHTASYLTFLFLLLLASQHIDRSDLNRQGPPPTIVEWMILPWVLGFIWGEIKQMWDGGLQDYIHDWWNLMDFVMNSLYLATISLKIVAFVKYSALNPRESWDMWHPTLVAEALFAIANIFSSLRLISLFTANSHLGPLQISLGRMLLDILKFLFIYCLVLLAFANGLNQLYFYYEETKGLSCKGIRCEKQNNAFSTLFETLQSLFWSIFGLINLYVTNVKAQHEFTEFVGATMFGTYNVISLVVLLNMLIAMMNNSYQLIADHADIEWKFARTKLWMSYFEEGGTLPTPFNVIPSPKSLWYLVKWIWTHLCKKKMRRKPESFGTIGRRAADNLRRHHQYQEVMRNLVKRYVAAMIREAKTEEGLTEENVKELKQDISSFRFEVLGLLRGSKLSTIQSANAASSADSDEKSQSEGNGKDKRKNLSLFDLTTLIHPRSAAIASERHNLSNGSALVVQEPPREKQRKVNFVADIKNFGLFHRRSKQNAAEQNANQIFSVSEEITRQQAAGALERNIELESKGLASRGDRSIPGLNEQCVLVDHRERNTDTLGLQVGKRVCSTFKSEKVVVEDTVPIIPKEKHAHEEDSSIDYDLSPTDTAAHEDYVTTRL

COc1ccc(/C=N/Nc2nc3ccccc3s2)cc1O
inactive: [1] | [2] | [3] | [4] | [5] | [6] | [7] | [8] | [9] | [10] | [11] | [12] | [13] | [14] | [16] | [17]
active: [15] 26%

CN(Cc1ccccc1)C(=O)c1oc(=O)c2ccccc2c1-c1ccccc1
inactive: [1] | [2] | [3] | [4] | [5] | [6] | [7] | [8] | [9] | [10] | [11] | [12] | [13] | [14] | [16] | [17]
active: [15] 9.58%

CC1(C#CC[N+]2(C)CCCCC2)CCC2C(O1)c1ccccc1OC2(C)C (stereo unspecified)
active: [3] 8% | [4] 21%
inactive: [1] | [2] | [5] | [6] | [7] | [8] | [9] | [10] | [11] | [12] | [13] | [14] | [15] | [16] | [17]

CCn1c(C2CC(=O)N(Cc3ccccc3)C2)nc2ccccc21 (stereo unspecified)
inactive: [1] | [2] | [3] | [5] | [6] | [7] | [8] | [9] | [10] | [11] | [12] | [13] | [14] | [16] | [17]
active: [4] 11% | [15] 23.9%

CC1CCCCC1NC(=O)c1cc2ccccc2o1 (stereo unspecified)
active: [4] 46% | [15] 42.2%
inactive: [1] | [2] | [3] | [5] | [6] | [7] | [8] | [9] | [10] | [11] | [12] | [13] | [14] | [16] | [17]

CCc1c(C)nc2c(-c3ccccc3)c(C)nn2c1Nc1ccc(NC(C)=O)cc1
active: [4] 14% | [15] 74%
inactive: [1] | [2] | [3] | [5] | [6] | [7] | [8] | [9] | [10] | [11] | [12] | [13] | [14] | [16] | [17]

Oc1cccc(C(=S)N2CCN(Cc3ccccc3)CC2)c1
inactive: [1] | [2] | [3] | [4] | [5] | [6] | [7] | [8] | [9] | [10] | [11] | [12] | [13] | [14] | [15] | [16] | [17]

CCN1CCN(c2ccc(S(=O)(=O)N3CCCCC3)cc2NC(=O)c2cccc(F)c2)CC1
inactive: [1] | [2] | [3] | [4] | [5] | [6] | [7] | [8] | [9] | [10] | [11] | [12] | [13] | [14] | [16] | [17]
active: [15] 18.4%
